Bioassay records as filed in PubChem.
S2 tox: reduces viability in counter-screen for ATXN expression inhibitors; S2 cells (HEK-293 line with an ATXN2-luciferase reporter) viability, CellTiter-Fluor protease fluorescence, 24 h; Potency, µM (top dose mostly 56.7 µM), actives largely listed as cytotoxic; 0.49% of 400,000 active; note: nearly all actives have a fitted effect of over 40% in size
IL1B secr inh: blocks inflammasome-driven IL-1 beta release; THP-1 LPS/ATP IL-1B secretion, AlphaLISA, 16 h; active compounds read low; 4.7% of 360,000 active; activity change, % at 57.5 µM; in the data active = activity change below about -50%; inconclusive = mostly about -30% to -49%
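THP-1 cells pretreated 1 hr with compounds (up to 57.5 uM final), then stimulated with LPS (250 ng/mL final) plus ATP (1.25 mM final); secreted IL-1B measured by AlphaLISA after 16 hr, decreased signal indicating inhibition.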
ATXN2 expr inh: inhibitors of ATXN2 expression; HEK-293 ATXN2-luciferase reporter, luminescence, 24 h; Potency, µM (highest dose often 57 µM), hits mostly inhibitors; 0.72% of 360,000 active; note: nearly all actives have a fitted effect of over 55% in size
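qHTS (up to 57 uM final) was run with 24 h compound exposure of reporter cells at 37 °C. Each well was multiplexed: SteadyGlo luminescence measured ATXN2-luciferase expression after a fluorogenic Gly-Phe-AFC viability readout (25 uM final).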
HepG2 viability: counter-screen for TGF-b inhibitors: cytotoxicity in HepG2 cells | HepG2 CAGA-GFP viability, ATP luminescence, 18 h | Potency, µM (top dose mostly 46.1 µM), most hits filed as cytotoxic | 0.76% of 410,000 active
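CellTiter-Glo luminescence gave cytotoxicity after 18 hours at 37 degrees C. The cells were HepG2 CAGA-GFP in 1% FBS DMEM, stimulated with 500 pg/mL TGF-beta after compound addition. %Activity was normalised to no-cell wells (complete cell-killing) and DMSO (no toxicity), and curves were fitted and classified.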
TGFb inhibitor: inhibitors of TGF-b signaling; HepG2 CAGA-GFP TGF-b/SMAD3 reporter, GFP fluorescence, 18 h; TGF-beta stimulated, 500 pg/mL final; Potency, µM (highest dose often 46.1 µM), actives largely listed as inhibitors; 1.2% of 410,000 active; AID 588855; note: nearly all actives have a fitted effect of over 65% in size
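Inhibition of TGF-beta-driven CAGA-GFP reporter expression in HEPG2 cells is measured by cellular GFP fluorescence after 18 h stimulation with 500 pg/mL recombinant TGF-beta in 1% FBS medium at 37 degrees C.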
Hits are given with their value; 0 = inactive; ? = inconclusive; - = no result given. Shown are actives, neighbours in structure and some others; about 5.7% of the full set was active somewhere. Unless noted, calls come from the whole dose curve; as a rule, active = well fitted curve in the direction sought with a large enough effect; inconclusive = small, poorly fitted or top-dose-only effect, or another doubt; inactive = no such curve, though single readings can be large; an effect the other way counts as inactive or inconclusive.

SMILES	S2 tox	IL1B secr inh	ATXN2 expr inh	HepG2 viability	TGFb inhibitor
CCCC(=O)Nc1ccc(Sc2ccc([N+](=O)[O-])cc2)cc1	0	?	?	0	0
c1ccc(CSc2nnc(-c3cccs3)n2Cc2ccco2)cc1	0	-66.6	0	0	0
CCCCCCNc1ncnc2c1sc1nc(N3CCOCC3)c3c(c12)CCCC3	0	-	0	0	0
COc1ccccc1CNc1nc2cc(-c3ccc(OC)c(OC)c3)sc2c(=O)n1C	0	0	0	0	?
CCCn1c(=O)n(-c2ccccc2Cl)c(=O)c2sc3ccccc3c21	?	-	0	0	0
Cc1ccc(NC(=O)CN2C(=O)CCc3cc(S(=O)(=O)N4CCCCC4)ccc32)cc1N(C)C	0	-	0	0	0
Cc1cccc(OCCn2c(SCC(N)=O)nc3ccccc32)c1	0	-	0	0	0
Cc1nn(CCC(=O)N2CCN(c3ccccc3)CC2)c(C)c1S(=O)(=O)N1CCCC1	0	-	0	0	0
CC(=O)Nc1cccc(NC(=O)c2cccc(-c3ccc(O)cc3)c2)c1	0	0	0	0	0
Cc1cccc(OCC(=O)Nc2cc(C)c(O)c(-c3nc4ccccc4o3)c2)c1	-	-	-	0	0
CCOC(=O)/C(C#N)=C/c1c(N2CCN(Cc3ccc4c(c3)OCO4)CC2)nc2c(C)cccn2c1=O	0	0	0	0	0
Cc1ccc(C(C(=O)NC2CCCC2)N(C(=O)Cc2cccs2)c2ccc(C)c(C)c2)o1 (stereo unspecified)	0	-74	0	0	?
COC(=O)COc1ccc(-c2nnc(Nc3ccc(O)cc3)c3ccccc23)cc1	?	-	?	11µM	?
CN(CC(=O)Nc1c(Cl)cccc1Cl)C(=O)c1ccccc1-c1nc2ccccc2s1	0	-52.7	0	0	0
CCN(CC)CCNc1cc(C)nc2c1C(=O)C(=O)C=C2N1CCCCC1	14µM	-90	-	0	6.3µM
COc1ccc(C(=O)Nc2cccc(-c3cn4ccsc4n3)c2)cc1OC	-	-	-	0	0
Cc1cc2c(s1)c1cnn(CC(=O)N3CCOCC3)c(=O)c1n2C	-	-	-	0	0
COc1ccc(N(CC(=O)Nc2cc(Cl)ccc2C)S(=O)(=O)c2c(C)noc2C)cc1	0	0	0	0	11µM
C/C(N)=C(/C#N)C(=O)CSc1nc2ccccc2c(=O)n1Cc1ccc(F)cc1	?	0	-	0	11µM
CCOc1ccc(CCNc2ncnc3onc(-c4ccc(Cl)cc4)c23)cc1	-	-	-	0	0
CC(C)C(=O)Nc1ccc(NC(=O)c2cccc(F)c2)cn1	0	-60.1	0	0	0
CC1(C)C[C@H](O)[C@]2(CO)[C@H](O)C[C@]3(C)C(=CCC4[C@@]5(C)CC[C@H](O)C(C)(C)C5CC[C@]43C)[C@@H]2C1 (stereo partly specified)	?	0	?	11µM	?
O=C(NCCN1C(=O)S/C(=C/c2cccnc2)C1=O)c1cccs1	0	?	0	0	0
COc1ccc(CCNC(=O)c2ccc3c(c2)ncn3-c2ccc(C)cc2C)cc1OC	?	-	?	0	?
CCCCCCCNC(=O)C1(CC2CC(c3ccc(Cl)cc3)=NO2)CCN(C(=O)Cc2ccc(F)cc2)CC1 (stereo unspecified)	0	0	0	0	0
SMILES	S2 tox	IL1B secr inh	ATXN2 expr inh	HepG2 viability	TGFb inhibitor
CCOc1ccc(C(c2c(O)cc(C)n(CCOC)c2=O)N2CCC(C)CC2)cc1 (stereo unspecified)	-	-	-	0	0
COc1cc(/C=N/NC(=O)c2cnn3c(C)cc(-c4ccccc4)nc23)ccc1O	0	-57	0	0	0
Cc1ccc(C)n1-c1ccc(C(=O)NC2CCN(Cc3ccccc3)CC2)cc1	0	-59.5	0	0	0
O=C(C[n+]1csc2ccccc21)c1ccc(I)cc1	-	-	-	0	0
Cc1cc(NC(=O)c2cccnc2)cc(-c2nc3cc(Cl)ccc3o2)c1O	0	-	0	0	0
CCOC(=O)CSc1nc2cc(S(=O)(=O)N3CCOCC3)ccc2n1CC	0	-90	0	0	0
Cc1cccc(NC(=O)c2ccc(C3SCC(=O)N3CCc3ccccc3)cc2)c1C (stereo unspecified)	?	-68.4	0	0	0
CN1C(CSCC(F)(F)F)Nc2cc(Cl)c(S(N)(=O)=O)cc2S1(=O)=O (stereo unspecified)	0	-	0	-	-
Cc1c(C(=O)NCCC2=CCCCC2)oc2ccc(S(=O)(=O)N3CCC4(CC3)OCCO4)cc12	0	-66	?	0	0
CN(C)c1ccc(/C=C/N2C=CCc3c2ccc2ccccc32)cc1	-	-	-	0	7.1µM
CC1(C)OC2C(CO)OC(n3cnc4c(=S)nc[nH]c43)C2O1 (stereo unspecified)	0	0	0	0	0
CCOc1ccccc1CNC(=O)c1cn(-c2ccc(OC)cc2)c(=O)c2ccccc12	-	-	-	0	0
Cc1cccc(NC(=O)c2cccc(NC(=O)c3ccco3)c2)c1	0	0	0	0	0
COc1ccc(CCN2C(=O)CN(Cc3ccccc3)CC2=O)cc1OC	0	0	0	0	0
Cc1cc(C)c(NC(=O)C2CCN(C(=O)N3CC(C)Oc4ccc(Cl)cc43)CC2)c(C)c1 (stereo unspecified)	?	-	?	0	0
CC(=O)c1cccc(NC(=O)c2ccc3nc(C(C)C)oc3c2)c1	-	-	-	0	0
CCc1nn2c(=O)cc(COC(=O)c3ccccc3NC(=O)c3cccs3)nc2s1	-	-	-	0	0
Cc1cccc(CCN2C(N(C)C)=NC[C@@H]2Cc2ccccc2)c1	?	-59	0	0	0
CC(C)[C@H](N)C(=O)N[C@H]1CCC2C3CC=C4C[C@@H](O)CC[C@]4(C)C3CC[C@@]21C (stereo partly specified)	?	-106	-	20µM	?
